The results in this text go back to PubChem BioAssay (NCATS).

Results filed as inconclusive are left out. The source made the active and inactive calls. Unless noted, calls follow the shape of the dose curve; as a rule, active = well fitted curve in the direction sought with a large enough effect; inconclusive = small, poorly fitted or top-dose-only effect, or another doubt; inactive = no such curve, though single readings can be large; an effect the other way counts as inactive or inconclusive.

For test [1], the target named is Cytochrome P450 2D6 (Homo sapiens) (UniProt P10635). Briefly: qHTS for inhibitors of CYP2D6 against the NCATS DSHEA and TCM libraries (AID 1919972). Also: % is scaled to controls: 0 for no effect and ±100 for the full control effect. In a few lines: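 CYP2D6 enzyme with pro-luciferin substrate in manufacturer buffer (typically 100 mM KPO4), preincubated 15 min RT with substances (most at 19.5 nM upward); NADPH regeneration system (1x) started 30–45 min RT reaction; P450-Glo luminescence read after 30 min; quinidine as intraplate control.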
Chain of Cytochrome P450 2D6 (Homo sapiens) (P10635 whole entry, looked up): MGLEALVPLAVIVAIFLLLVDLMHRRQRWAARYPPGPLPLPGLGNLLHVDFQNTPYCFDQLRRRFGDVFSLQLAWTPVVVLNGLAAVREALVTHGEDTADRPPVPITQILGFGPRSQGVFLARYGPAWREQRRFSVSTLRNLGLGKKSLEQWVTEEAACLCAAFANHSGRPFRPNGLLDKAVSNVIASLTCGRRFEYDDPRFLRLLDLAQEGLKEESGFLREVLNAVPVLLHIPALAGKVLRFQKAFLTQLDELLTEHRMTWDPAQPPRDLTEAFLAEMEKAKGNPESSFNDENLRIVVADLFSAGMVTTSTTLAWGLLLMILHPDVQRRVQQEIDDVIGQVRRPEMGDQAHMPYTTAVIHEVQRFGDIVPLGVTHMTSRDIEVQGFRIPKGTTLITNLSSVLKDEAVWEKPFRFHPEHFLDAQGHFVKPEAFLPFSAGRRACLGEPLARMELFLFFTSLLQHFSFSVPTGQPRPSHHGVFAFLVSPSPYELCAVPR

For test [2], the target named is Cytochrome P450 2C9 (Homo sapiens) (UniProt P11712). Briefly: qHTS for inhibitors of CYP2C9 against the NCATS DSHEA and TCM libraries (AID 1919973).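 Also: luminogenic pro-luciferin CYP2C9 substrate turned into luciferin with NADPH regeneration; % is scaled to controls: 0 for no effect and ±100 for the full control effect.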 A digest of the protocol:
(§1)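 Concentration-response screening with isoform-matched pro-luciferin substrates. The CYP reaction was initiated by NADPH regenerating solution and ran 30-45 min in darkness at room temperature.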
On the technique in general: Quantitative high-throughput screening tests each substance at several concentrations.

In test [3] the target is Cytochrome P450 2C19 (Homo sapiens) (UniProt P33261). Briefly: qHTS for inhibitors of CYP2C19 against the NCATS DSHEA and TCM libraries (AID 1919974).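 Also: luminescence from luciferin released by CYP2C19 oxidation of a pro-luciferin substrate; % is scaled to controls: 0 for no effect and ±100 for the full control effect.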 A digest of the protocol: as §1
Chain of Cytochrome P450 2C19 (Homo sapiens) (P33261 whole entry, looked up): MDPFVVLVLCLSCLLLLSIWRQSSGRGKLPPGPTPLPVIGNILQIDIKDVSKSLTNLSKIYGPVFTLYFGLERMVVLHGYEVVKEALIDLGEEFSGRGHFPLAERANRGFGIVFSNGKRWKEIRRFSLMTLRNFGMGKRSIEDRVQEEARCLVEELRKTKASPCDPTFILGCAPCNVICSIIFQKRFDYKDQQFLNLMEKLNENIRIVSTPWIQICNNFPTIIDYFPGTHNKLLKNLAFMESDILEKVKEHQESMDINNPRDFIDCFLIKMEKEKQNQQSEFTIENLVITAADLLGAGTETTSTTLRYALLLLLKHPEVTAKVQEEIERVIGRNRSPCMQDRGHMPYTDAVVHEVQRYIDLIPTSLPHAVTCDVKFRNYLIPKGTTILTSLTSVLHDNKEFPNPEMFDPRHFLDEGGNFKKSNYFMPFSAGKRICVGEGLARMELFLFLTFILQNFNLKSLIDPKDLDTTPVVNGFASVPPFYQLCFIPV
The nature of test [4]: KB-3-1 P-gp reporter qHTS against the NCATS DSHEA and TCM libraries (AID 1919975). Also: 0% is about no effect. In a few lines: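 72 h exposure of KB-3-1 cells (DMEM, 10% FBS) to DSHEA/TCM samples, concentration-response; cell viability measured as CellTiter-Glo luminescence after 30 min at room temperature.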
Test [5] is described as follows: qHTS Counterscreen for compound interference against the NCATS DSHEA and TCM libraries (AID 1919978). Also: % of control where 0% means no effect. Conditions: firefly luciferase detection reagent interference, luminescence. In a few lines: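 Read-out is luminescence after 30 min at RT with luciferin detection reagent. Before that, compounds (19.5 nM to 39.8 uM final) sat 15 min at RT with 1 uM D-luciferin or 100 mM potassium phosphate buffer. PTC124 served as intraplate control.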

The target of test [6] is Nuclear receptor subfamily 1 group I member 2 (Homo sapiens) (UniProt O75469). In words: Dual reporter qHTS for agonist of Pregnane X Receptor (hPXR) against the NCATS DSHEA and TCM libraries: Luminescence readout (AID 1920059). Also: 0% is about no effect. A digest of the protocol: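 hPXR-LucHepG2 cells in phenol red-free DMEM with 5% charcoal-stripped FBS, 2000 cells/well, attached 5 h, then exposed 24 h at 37C to compounds; rifampicin as positive agonist control (2.8 nM–92 uM). Luciferase luminescence read.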
Chain of Nuclear receptor subfamily 1 group I member 2 (Homo sapiens) (O75469 whole entry, looked up): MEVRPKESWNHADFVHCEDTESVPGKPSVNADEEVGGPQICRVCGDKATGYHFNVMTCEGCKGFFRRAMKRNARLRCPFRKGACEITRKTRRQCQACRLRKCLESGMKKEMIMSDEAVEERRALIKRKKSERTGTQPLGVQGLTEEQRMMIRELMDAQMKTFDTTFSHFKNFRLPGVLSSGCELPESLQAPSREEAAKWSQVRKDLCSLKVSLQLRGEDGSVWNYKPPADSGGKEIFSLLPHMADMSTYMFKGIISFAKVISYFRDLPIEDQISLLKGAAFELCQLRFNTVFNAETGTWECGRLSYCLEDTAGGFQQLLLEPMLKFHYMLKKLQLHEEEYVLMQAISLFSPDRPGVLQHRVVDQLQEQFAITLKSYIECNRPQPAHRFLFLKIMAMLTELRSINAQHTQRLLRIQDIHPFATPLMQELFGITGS

Test [7] shares this target. In words: Dual reporter qHTS for antagonist of Pregnane X Receptor (hPXR) against the NCATS DSHEA and TCM libraries: Luminescence Readout (AID 1920060). Also: 0% is about no effect. In a few lines:
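Rifampicin-stimulated (2 uM final) hPXR-luciferase HepG2 cells were treated for 24 h with DSNP/TCM substances. Viability came from CellTiter-Fluor fluorescence, reporter activity from ONE-Glo luminescence.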

Test [8] in a line: qHTS profiling for inhibitors of Plasmodium falciparum proliferation (AID 504749). Also: potency is read from the fitted curve at half-maximal effect.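 As to activity, negative = inhibition: 0% = DMSO vehicle and full inhibition = artemisinin control.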 As to all read-outs here: nearly all actives have a fitted effect of over 60% in size. The note with it: P. falciparum in erythrocytes, SYBR Green DNA, 72 h; for activity, negative = inhibition: at 28.7 µM (top of the series). In a few lines:
(§2)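 Quantitative HTS: compounds pinned into medium, infected erythrocytes added (0.3% parasitemia, 2.5% hematocrit), 72 h culture at 37 C under 5% CO2. Saponin/Triton lysis with SYBR Green I, overnight RT, then fluorescence read.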

In test [9] the test system is 3D7. The test is described as above. Conditions: P. falciparum in erythrocytes, SYBR Green DNA, 72 h; series mostly up to 28.7 µM. A digest of the protocol:
as §2

In test [10] the test system is AA1029. The description is as above. Conditions: P. falciparum in erythrocytes, SYBR Green DNA, 72 h; series mostly up to 28.7 µM. In a few lines: as §2
For test [11], the system named is AS120. Described as above. The note with it: P. falciparum in erythrocytes, SYBR Green DNA, 72 h; series mostly up to 28.7 µM. A digest of the protocol:
as §2

Test [12] has as its system ATS189. The description is as above. The note with it: P. falciparum in erythrocytes, SYBR Green DNA, 72 h; series mostly up to 28.7 µM. In a few lines: as §2
The subject of test [13] is ATS95. The test is described as above. Conditions: P. falciparum in erythrocytes, SYBR Green DNA, 72 h; series mostly up to 28.7 µM. A digest of the protocol: as §2
Test [14] relates to C2A. Described as above. Conditions: P. falciparum in erythrocytes, SYBR Green DNA, 72 h; series mostly up to 28.7 µM. In a few lines: as §2
Test [15] deals with CP185. The test is described as above. Conditions: P. falciparum in erythrocytes, SYBR Green DNA, 72 h; series mostly up to 28.7 µM. In a few lines: as §2
Test [16] has as its system CP191. The test is described as above. The note with it: P. falciparum in erythrocytes, SYBR Green DNA, 72 h; series mostly up to 28.7 µM. A digest of the protocol: as §2
Test [17] concerns CP192. Described as above. Conditions: P. falciparum in erythrocytes, SYBR Green DNA, 72 h; series mostly up to 28.7 µM. In a few lines:
as §2

The nature of test [18]: qHTS drug screen for cell cycle checkpoint inhibitors in PARPi-resistant BRCA-mutant ovarian cancer cell lines. (AID 1963452; calls by dose curve). The note with it: PEO1/OlaR viability, CellTiter-Glo luminescence, 96 h, stronger effect = lower value. A digest of the protocol:
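PEO1, PEO4 and PEO1/OlaR ovarian cancer cells, 600 per well, exposed 96 h at 37C to a dilution series. Viability read by CellTiter-Glo luminescence, normalized to DMSO and empty wells; activity summarized as Z-AUC.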

A short description of test [19]: Dual reporter qHTS for agonist of Pregnane X Receptor (hPXR) against the NCATS DSHEA and TCM libraries: Fluorescence readout (AID 1920058). Also: 0% is about no effect. In a few lines: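 Cells were plated at 2000 per well and allowed to attach for 5 h. Test substances were pinned in and incubated roughly 24 h. CellTiter-Fluor was then added and fluorescence measured after 1 h.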
The subject of test [20] is 7G8. Briefly: qHTS profiling for inhibitors of Plasmodium falciparum proliferation (AID 504749). Also: nearly all actives have a fitted effect of over 60% in size. Also: potency is read from the fitted curve at half-maximal effect.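 As to activity, negative = inhibition: 0% = DMSO vehicle and full inhibition = artemisinin control.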 The note with it: P. falciparum in erythrocytes, SYBR Green DNA, 72 h; series mostly up to 28.7 µM. A digest of the protocol: as §2
The mark [21] stands for this setting: measured here: PEO1 parental Z-AUC.

Chain of Cytochrome P450 2C9 (Homo sapiens) (P11712 whole entry, looked up, canonical isoform): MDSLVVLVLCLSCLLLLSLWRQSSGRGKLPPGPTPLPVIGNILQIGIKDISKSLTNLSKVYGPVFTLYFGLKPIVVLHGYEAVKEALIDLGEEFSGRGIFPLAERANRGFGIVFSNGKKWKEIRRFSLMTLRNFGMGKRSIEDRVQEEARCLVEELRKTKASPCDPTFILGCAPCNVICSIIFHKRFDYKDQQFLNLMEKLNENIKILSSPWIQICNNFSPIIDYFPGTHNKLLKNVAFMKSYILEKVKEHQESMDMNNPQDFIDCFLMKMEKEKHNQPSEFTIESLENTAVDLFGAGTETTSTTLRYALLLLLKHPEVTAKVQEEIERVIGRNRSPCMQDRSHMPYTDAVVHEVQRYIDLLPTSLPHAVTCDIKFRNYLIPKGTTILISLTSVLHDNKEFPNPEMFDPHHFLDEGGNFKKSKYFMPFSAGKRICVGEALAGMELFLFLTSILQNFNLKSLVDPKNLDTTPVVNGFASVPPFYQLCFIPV

For `CCCCC/C=C\C/C=C\C/C=C\CCCCC(=O)O`, the activity change, negative = inhibition in [1] was 3.71% [at 4.27 µM] (inactive); in [2] it was -2.07% [at 4.27 µM] (inactive); in [3], 19.3% [at 4.27 µM] (inactive); in test [4], -0.723% [at 3.26 µM] (inactive); in test [7], -11% [at 5 µM] (inactive). Also, the max response in test [5] is -1.8% (inactive). For the same molecule, the activation in test [6] was -11.8% [at 5 µM] (inactive). The activity, negative = inhibition in test [8] (parasite line A) was -2.11% (inactive); in test [8] (parasite line B), -8.25% (inactive). In addition, the Potency result in test [9], in test [10], in test [11], in [12], in test [13] and in test [14] was “inactive” in each case. In addition, the Potency entry in test [15], in test [16] and in [17] was “inactive” in each case.

As for `CO[C@H]1O[C@@H]2O[C@@]3(C)CC[C@H]4[C@H](C)CC[C@@H]([C@H]1C)[C@@]24OO3`, the Z-AUC in test [18] was -0.105 (inactive); in [18] (setting [21]), 0.613; in test [18] (measured here: PEO4 Z-AUC), 0.87.

As to `NC[C@H]1O[C@H](O[C@H]2[C@H](O)[C@@H](O[C@H]3O[C@H](CO)[C@@H](O)[C@H](N)[C@H]3O)[C@H](N)C[C@@H]2N)[C@H](N)C[C@@H]1O`, the Z-AUC in [18] was -0.784 (inactive); in test [18] (setting [21]), -0.522; in [18] (measured here: PEO4 Z-AUC), -0.139.

As to `CC/C=C\C/C=C\C/C=C\C/C=C\C/C=C\CCCC(=O)O`, the molecule was classed as inactive in test [1], in [4], in test [19] and in test [7]. Besides, the Potency entry in test [2], in test [3], in test [6], in test [9], in test [10] and in test [11] was “inactive” each time. Further, the Potency entry in test [12], in test [13], in [14], in [15], in [16] and in [17] was “inactive” in each case. Also, the max response in test [5] was 0.593% (inactive). Also, the activity, negative = inhibition was -4.56% (inactive) in test [8] (parasite line A) and -6.54% (inactive) in [8] (parasite line B).

Take `CC/C=C\C/C=C\C/C=C\C/C=C\C/C=C\C/C=C\CCC(=O)O`: the Potency entry in test [2], in test [6], in [9], in [10], in test [11] and in test [12] was “inactive” each time. Moreover, the Potency result in [13], in test [14], in [15], in test [16] and in test [17] was “inactive” throughout. Besides, the result in [4], in [19] and in [7] was inactive. Besides, in test [5], the max response was -0.949% (inactive). Besides, the activity, negative = inhibition is -24.9% (inactive) in test [8] (parasite line A) and -13.6% (inactive) in test [8] (parasite line B). The Potency in test [20] is 12600 nM (active).

As to `C=C1[C@H](CO)[C@@H](O)C[C@@H]1n1cnc2c(=O)[nH]c(N)nc21`, the Z-AUC in [18] was 1.7 (inactive); in [18] (setting [21]) it was 1.15; in [18] (measured here: PEO4 Z-AUC), 1.37.

For `CC(C)Cc1ccc([C@@H](C)C(=O)NS(C)(=O)=O)cc1`, the Z-AUC is 1.32 (inactive) in test [18], 0.781 in test [18] (setting [21]) and 0.752 in test [18] (measured here: PEO4 Z-AUC). The activity, negative = inhibition in test [8] (parasite line A) is 3.44% (inactive); in [8] (parasite line B) it was -5.62% (inactive). Also, the Potency result in test [9], in test [20], in test [10], in [11], in test [12] and in test [13] was “inactive” throughout. The Potency entry in test [14], in [15], in test [16] and in [17] was “inactive” in each case.

Regarding `C=CC[C@@H]1/C=C(\C)C[C@H](C)C[C@H](OC)[C@H]2O[C@@](O)(C(=O)C(=O)N3CCCC[C@H]3C(=O)O[C@H](/C(C)=C/[C@@H]3CC[C@@H](O)[C@H](OC)C3)[C@H](C)[C@@H](O)CC1=O)[C@H](C)C[C@@H]2OC`, the Z-AUC in test [18] was 1.09 (inactive); in test [18] (setting [21]) it was 0.699; in test [18] (measured here: PEO4 Z-AUC), 1.02. The Potency in test [8] (parasite line A) is 2000 nM (active); in test [8] (parasite line B), 1260 nM (active); in [9], 891 nM (active); in [20] it was 1000 nM (active); in test [10], 2000 nM (active); in [11] it was 1410 nM (active). Moreover, the Potency in [12] is 1000 nM (active); in test [13], 2240 nM (active); in [14], 251 nM (active); in [15], 891 nM (active); in test [16], 1260 nM (active); in [17], 3790 nM (active).
